# Data as given in the supplement of paper PMC6897291.
# Tested on: RIVA
# Assay: growth inhibition by drug plus 177Lu-lilotomab satetraxetan (1 - RLU/untreated control) (fraction); higher = stronger inhibition
# Conditions: 177Lu-lilotomab satetraxetan 0.5 ug/ml
# Protocol: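 RIVA (RI-1) ABC-DLBCL cells were pretreated or not for 18 h with 0.5 ug/ml 177Lu-lilotomab satetraxetan (600 MBq/mg), washed and seeded (3000 cells/well) on 384-well plates pre-printed with the Selleck Cambridge Cancer Compound library. Viability was read by RealTime-Glo luminescence on days 3-6 after seeding. Effect = 1 - RLU/mean RLU of the 48 untreated no-drug control wells per plate; Bliss score = (M-E)/(1-Fa).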
SMILES,"growth inhibition by drug plus 177Lu-lilotomab satetraxetan (10 nM, time (day): 3)","growth inhibition by drug plus 177Lu-lilotomab satetraxetan (10 nM, time (day): 4)","growth inhibition by drug plus 177Lu-lilotomab satetraxetan (10 nM, time (day): 5)","growth inhibition by drug plus 177Lu-lilotomab satetraxetan (10 nM, time (day): 6)","growth inhibition by drug plus 177Lu-lilotomab satetraxetan (100 nM, time (day): 3)","growth inhibition by drug plus 177Lu-lilotomab satetraxetan (100 nM, time (day): 4)","growth inhibition by drug plus 177Lu-lilotomab satetraxetan (100 nM, time (day): 5)","growth inhibition by drug plus 177Lu-lilotomab satetraxetan (100 nM, time (day): 6)"
CC(C)[C@]12O[C@H]1[C@@H]1O[C@]13[C@]1(O[C@H]1C[C@H]1C4=C(CC[C@@]13C)C(=O)OC4)[C@@H]2O [Triptolide],0.648,0.885,0.928,0.948,0.941,0.967,0.979,0.984
C[C@]12CCC(=O)C(O)=C1CC[C@@H]1[C@@H]2CC[C@]2(C)C(=O)CC[C@@H]12 [Formestane],0.476,0.532,0.553,0.549,0.447,0.508,0.53,0.533
Cn1cc(C2=C(c3cn(C4CCN(Cc5ccccn5)CC4)c4ccccc34)C(=O)NC2=O)c2ccccc21,0.515,0.546,0.557,0.564,0.356,0.435,0.443,0.436
C=C1C[C@@H]2[C@H](CC[C@]3(C)C(=O)CC[C@@H]23)[C@@]2(C)C=CC(=O)C=C12 [Exemestane],0.609,0.639,0.647,0.653,0.483,0.528,0.533,0.543
O=P1(N(CCCl)CCCl)NCCCO1 (stereo not given) [Cyclophosphamide monohydrate],0.338,0.47,0.502,0.506,0.305,0.403,0.426,0.394
